Laboratory results reported in PubChem BioAssay (Tox21).
Inconclusive results are not listed. Calls of active or inactive are those of the source. The call rests on the fitted dose curve; in most records, active means well fitted cell-killing curve with a large enough effect in the repeat runs; inconclusive means weak or mixed curves, or effect the other way; inactive means flat fitted curve, though single readings scatter.

Test: Human pregnane X receptor (PXR) small molecule agonists, qHTS cell viability counter screen (AID 1346977); further: nearly all actives have a fitted effect of over 50% in size
Conditions: PXR-Luc HepG2 viability, CellTiter-Fluor, 24 h; series mostly up to 92.4 µM; activity change, negative = cytotoxicity: at the top concentration
In short: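 PXR-Luc HepG2 cells (2,000/well, 5% charcoal-stripped FBS) preincubated 5 hr, then exposed to compounds 24 hr at 37 C. Viability read in the same wells by CellTiter-Fluor fluorescence, reagent added at 23 hr, 1 hr incubation.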
On the % scale 0 is the no-effect control and ±100 the full control effect.

Row | Structure (SMILES) | activity change, negative = cytotoxicity
1 | COc1ccc(S(=O)(=O)N2c3ccc(Cl)cc3[C@@](O)(c3ccccc3Cl)[C@H]2C(=O)N2CCC[C@@H]2C(N)=O)cc1OC | 6.82% [at 42.5 µM] (inactive)
2 | CCCCCCCC/C=C\CCCCCCCC(=O)OCCCC | 1.78% [at 19 µM] (inactive)
3 | COc1ccc(OC)c(Cl)c1 | 9.05% (inactive)
4 | N[C@@H](CCC(=O)N[C@@H](CS)C(=O)NCC(=O)O)C(=O)O | 1.19% [at 19 µM] (inactive)
5 | CCOC(=O)c1ccc(OC(=O)CCCCCN=C(N)N)cc1 | 12.2% [at 42.5 µM] (inactive)
6 | CC(C)CC(C)CC(C)CC(C)COC(=O)c1ccccc1C(=O)OCC(C)CC(C)CC(C)CC(C)C (centres undefined) | 0.673% (inactive)
7 | CC(=C(CCOC(=O)C(C)C)SSC(CCOC(=O)C(C)C)=C(C)N(C=O)Cc1cnc(C)nc1N)N(C=O)Cc1cnc(C)nc1N | 8.47% [at 42.5 µM] (inactive)
8 | COC(=O)C1CC(=O)C(C(=O)OC)CC1=O (centres undefined) | 1.52% [at 8.39 µM] (inactive)
9 | Nc1cccc(O)c1 | 6.72% (inactive)
10 | CC(C)CCCC(C)(C)O | 8.27% (inactive)
11 | O=C(NCC(O)CO)c1c(I)c(C(=O)NCC(O)CO)c(I)c(N(CCO)C(=O)CO)c1I (centres undefined) | 3.82% [at 42.5 µM] (inactive)
12 | CCC(C)NC(N)=O (centres undefined) | -2.88% (inactive)
13 | C[C@H](CCC(=O)O)[C@H]1CC[C@H]2[C@@H]3C(=O)C[C@@H]4CC(=O)CC[C@]4(C)[C@H]3CC(=O)[C@]12C | 12.6% [at 42.5 µM] (inactive)
14 | CC(C)OC(=O)CCCCC(=O)OC(C)C | 6.56% (inactive)
15 | CCCOC(=O)C(C)O (centres undefined) | 2.16% (inactive)
16 | O=S(=O)(O)CCN1CCN(CCO)CC1 | 13.2% (inactive)
17 | CCCCOC(=O)c1ccccc1 | 10.8% (inactive)
18 | O=C(OCc1ccccc1)C(=O)OCc1ccccc1 | -0.78% (inactive)
19 | COC(=O)CCc1ccc(OCC(O)CNC(C)C)cc1 (centres undefined) | -7.89% [at 42.5 µM] (inactive)
